As a reminder, the inhibition is the drop in the measured response relative to a control, in per cent.

Screen size: about 130,000 compounds; about 1,200 (0.92%) were called active.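 Rule for the calls: active = inhibition above the mean plus 3 SD, with well images judged a real hit on visual review (cut at about 60% in these data, passing the limit was not always enough); inconclusive = inhibition over the cutoff but images rejected on review; inactive = inhibition not above the cutoff.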 The entries come from a sample that favours actives as a whole.

A short description of this experiment: inhibitors of insulin promoter-driven GFP, primary screen, imaging, TRM-6 cells (human fetal islet line), eGFP reporter, cell count (AID 1273;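 for normalized cell count: cells exposed to compound for 48 h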). Conditions: at 2 µM, reporter expression induced with tamoxifen; inhibition: stronger effect = higher value; normalized cell count: measured here: cell count, toxicity.
With `CN(C)/C=C(/C(=O)c1ccc(F)cc1)S(=O)(=O)c1ccc(F)cc1`, the inhibition is 50% (inactive) and the normalized cell count was 124%.

In the case of `COC(=O)NNC1=CC(=O)CC(C)(C)C1`, the inhibition is -26.7% (inactive) and the normalized cell count stood at 74.6%.

For `CCCN(CC(=O)Nc1ccccc1C)C(=O)c1cc(=O)[nH]c2ccccc12`, the inhibition was -38.5% (inactive) and the normalized cell count was found to be 49.2%.

Regarding `C=CCNC(=O)COC(=O)CNC(=O)c1cc(Cl)cc([N+](=O)[O-])c1`, the inhibition is 83.3% (active) and the normalized cell count is 37%.

On to `COc1ccc2oc(=O)c(C(=O)N3CCCC3)cc2c1`, for which the inhibition was 44.4% (inactive) and the normalized cell count came to 107%.

For the compound `Cc1nn(CC#N)c(=O)n1N(C)c1ncc(C(F)(F)F)cc1Cl`, the inhibition was 30% (inactive) and the normalized cell count turned out to be 84.4%.

On to `Cc1cccc(NC(=O)CN2C(=O)c3ccccc3C2=O)c1C`, for which the inhibition is -28.6% (inactive) and the normalized cell count was determined as 79%.

For `CCOC(=O)C1(Cc2ccc(Cl)cc2)CCN(C(=O)C2=NNC(=O)CC2)CC1`, the inhibition was -46.1% (inactive) and the normalized cell count was 93.7%.

Regarding `CCCCn1nc(C(=O)Nc2ccc(S(=O)(=O)Nc3ncccn3)cc2)c2ccccc2c1=O`, the inhibition was 25% (inactive) and the normalized cell count is 158%.

Take `Cc1ccc(N/C=C/C(=O)c2ccccc2)cc1C`: the inhibition was 7.69% (inactive) and the normalized cell count turned out to be 107%.

Turning to `O=C1CCC(C(=O)Nc2ccc(OC(F)F)cc2)N1` (stereo not drawn), the inhibition is 72.7% (active) and the normalized cell count was determined as 73.3%.

As for `Cc1nnsc1C(=O)Nc1cccc(Cl)c1C`, the inhibition is 50% (inactive) and the normalized cell count came out at 71.6%.

On to `Cc1ccc(OCCCn2c(=O)oc3ccccc32)cc1`, for which the inhibition was -26.7% (inactive) and the normalized cell count came to 84.1%.

Take `O=C(c1ccccc1)N1CCN(c2ccc([N+](=O)[O-])c(NCc3ccco3)c2)CC1`: the inhibition was -9.68% (inactive) and the normalized cell count worked out at 122%.

In the case of `Cc1nn(-c2ccccc2)c(Cl)c1/C=C/C(=O)c1ccc(O)cc1`, the inhibition is -70.4% (inactive) and the normalized cell count is 111%.

`Cc1cc([N+](=O)[O-])ccc1NC(=O)c1ccc(NC(=O)C(C)C)cc1`: the inhibition is 30% (inactive) and the normalized cell count came to 120%.

For `Cc1cnc(NC(=O)C2CCCC2)s1`, the inhibition was 20.5% (inactive) and the normalized cell count was determined as 280%.

Turning to `CCOC(=O)C1(Cc2cccc(OC)c2)CCN(C(C)CC(C)(C)O)CC1` (stereo not drawn), the inhibition is -275% (inactive) and the normalized cell count came to 102%.

With `Cc1nn2c3cc(N4CCOCC4)ccc3nc2c2ccccc12`, the inhibition is -63.5% (inactive) and the normalized cell count turned out to be 79.7%.

As for `O=C(O)CCCc1ccccc1`, the inhibition is -23.8% (inactive) and the normalized cell count was 97.5%.

Consider `CCOc1ccc(CCN2C(=O)c3cccnc3C2=O)cc1OCC`, for which the inhibition was 68.4% (active) and the normalized cell count came to 94.8%.

`CN(C)/C=C(/C(=O)c1ccccc1Cl)S(C)(=O)=O`: the inhibition is 75% (active) and the normalized cell count was 84.2%.

For `CCCCc1nnc(NC(=O)CSc2nc(N)cc(=O)[nH]2)s1`, the inhibition was 12.5% (inactive) and the normalized cell count was determined as 93.7%.

As to `Cc1ccc(NC(=O)C2(N3CCC3=O)CCCCC2)cc1`, the inhibition is -35.7% (inactive) and the normalized cell count came to 133%.

For the origin of these results see PubChem BioAssay AID1273 (Columbia University Molecular Screening Center, 2008).
